# According to PubChem BioAssay AID1053185 (Broad Institute, 2014):
# Results with a measured potency or affinity are listed apart. Unmarked numbers belong to inactive results.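 How the source made its calls: active means cell killing with fitted half-maximal concentration at most twice the top valid dose; inconclusive means flat partial loss of 30 to 70%, or poor fit; inactive means the rest.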
# Assay: cytotoxicity in HEK293 cells, dose response, cytotoxicity control, cell-based, cherry-picked samples (AID 1053185)
# Details: HEK293T viability, ATP luminescence, 72 h; series mostly up to 26 µM; activity change, negative = cytotoxicity: at the top concentration
row,SMILES,"activity change, negative = cytotoxicity"
1,C/C=C/c1ccc([C@H]2[C@@H](CO)N3C(=O)CN(Cc4ccc(F)cc4)C[C@@H]23)cc1,-5.85%
2,CO[C@@H](CN(C)Cc1cc(F)ccc1F)[C@@H](C)CN(C(=O)Nc1ccc(C(F)(F)F)cc1)[C@H](C)CO,-11.8%
3,C[C@@H]1CN([C@@H](C)CO)C(=O)Cc2cc(NC(=O)C3CCCCC3)ccc2O[C@@H]1CN(C)Cc1ccc(Cl)c(Cl)c1,-9.84%
4,CNC[C@@H]1Oc2cc(C#Cc3ccccc3OC)ccc2S(=O)(=O)N([C@H](C)CO)C[C@H]1C,-0.997%
5,O=S(=O)(c1ccc(F)cc1)N1C[C@@H]2N[C@H](C1)C2c1ccc(/C=C/c2ccccc2)cc1 (some centres undefined),-2.66%
6,COc1cccc(-c2cccc(-c3nc(C(=O)Nc4ccc(-c5ccccc5)cc4)cc4c3[C@@H](CCO)N(S(=O)C(C)(C)C)C4)c2)c1 (some centres undefined),-5.79%
7,COc1cc(CN2C[C@@H]3N[C@H](C2)C3c2ccc(-c3ccc(C#N)cc3)cc2)cc(OC)c1 (some centres undefined),-1.68%
8,COc1ccc2c3c(n(C)c2c1)[C@@H](CO)N(CC1CC1)CC31CN(C(=O)c2ccc3c(c2)OCO3)C1,-7.78%
9,CN(C)C(=O)c1cccc(-c2ccc(C3[C@@H]4CN(Cc5ccccc5F)C[C@H]3N4)cc2)c1 (some centres undefined),-7.48% [at 23.5 µM]
